Compound activity from PubChem.
A selection: hits, their analogues and other compounds. The true share with any hit is near 1.6%.
KCNQ2 enhance: KCNQ2 (rat) channel potentiation; O88943; CHO-K1 KCNQ2, FluxOR thallium flux fluorescence; stronger effect = higher value; B-score at 10 µM; 310,000 compounds, 0.54% hits; AID 2239;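 active = fluorescence ratio B-score at least 3 SD of library B-scores, with initial fluorescence B-score within 3 of them, cut at about 5.3 in these data; same plate scores as AID 2156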;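 note: B-score of peak minus minimum over baseline fluorescence ratio after K+ and Tl+ stimulus; positive B-score means potentiation of KCNQ2 with more thallium influx and brighter signal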
Target sequence (O88943 whole entry, looked up): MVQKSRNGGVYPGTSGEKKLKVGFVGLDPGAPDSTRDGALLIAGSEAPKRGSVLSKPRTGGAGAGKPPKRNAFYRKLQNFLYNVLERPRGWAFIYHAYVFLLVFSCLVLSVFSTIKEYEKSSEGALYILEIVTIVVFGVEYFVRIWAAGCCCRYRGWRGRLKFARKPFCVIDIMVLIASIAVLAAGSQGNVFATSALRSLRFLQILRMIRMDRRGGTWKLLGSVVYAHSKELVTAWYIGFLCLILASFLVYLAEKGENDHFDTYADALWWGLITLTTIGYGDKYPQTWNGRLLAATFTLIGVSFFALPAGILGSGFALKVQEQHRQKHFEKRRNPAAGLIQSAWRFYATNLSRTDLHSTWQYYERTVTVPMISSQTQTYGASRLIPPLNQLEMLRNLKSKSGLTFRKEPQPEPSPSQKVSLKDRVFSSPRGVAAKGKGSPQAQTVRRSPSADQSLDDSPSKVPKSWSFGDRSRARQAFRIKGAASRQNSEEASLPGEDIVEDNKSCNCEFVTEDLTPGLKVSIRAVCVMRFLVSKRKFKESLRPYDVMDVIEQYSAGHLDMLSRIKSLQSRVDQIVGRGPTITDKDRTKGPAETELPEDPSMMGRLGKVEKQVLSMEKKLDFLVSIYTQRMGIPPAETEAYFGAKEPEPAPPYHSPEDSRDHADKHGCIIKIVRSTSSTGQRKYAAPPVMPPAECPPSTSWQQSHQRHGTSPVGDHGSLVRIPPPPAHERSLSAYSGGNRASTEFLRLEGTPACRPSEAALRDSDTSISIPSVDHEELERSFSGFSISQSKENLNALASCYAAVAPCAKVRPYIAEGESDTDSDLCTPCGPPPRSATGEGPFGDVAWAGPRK
KCNQ2 block: blocks the rat KCNQ2 potassium channel | O88943 | CHO-K1 KCNQ2, FluxOR thallium flux, 20 min; stronger effect = lower value | B-score at 10 µM | 310,000 compounds, 1.1% hits | AID 2156;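 active = fluorescence ratio B-score at most minus 3 library SDs, with starting brightness B-score within 2 library SDs, cut at about -5.5 in these data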
Kir21 conf inh: confirmation of mouse Kir2.1 potassium channel inhibitors | Tl flux remaining, % of negative control (stronger effect = lower value), % at 10 µM | 2,300 compounds, 41% hits | shares compounds with KCNQ2 enhance | Kir2.1-expressing cells, FluxOR thallium flux fluorescence; stronger effect = lower value | AID 2032;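 active = Primary-screen hit whose thallium flux fell at least 3 control SD below untreated wells in both duplicates, with normal baseline fluorescence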;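 note: 0% = blank wells without stimulus and 100% = stimulated no-compound controls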
HEK293 Tl flux: parental HEK293 activity in Kir2.1 inhibitor counter-screen; shares compounds with KCNQ2 enhance; parental HEK293 cells, FluxOR thallium flux fluorescence; 0% = unstimulated blank wells; FluxOR signal as % of negative control (100 = no effect), % at 10 µM; 2,300 compounds, 19% hits; AID 2105;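 active = dye signal at least 3 control SD above or below untreated wells in both duplicates, raw fluorescence within 3, either direction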;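 note: percent is based on the flux ratio of peak minus minimum fluorescence over baseline F0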
CHO-K1 Tl ctr: alters thallium flux in parental CHO-K1 cells, KCNQ2 counter-screen; shares compounds with KCNQ2 enhance; FluxOR thallium flux fluorescence; zero = vehicle mean+3SD, 100% = vehicle-minus-blank window; activity increase over 3SD of controls, % at 10 µM; 1,200 compounds, 43% hits; AID 2282;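 active = signal rise of at least 3 SD above the untreated control mean, in both duplicate wells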;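 note: counter screen of KCNQ2 potentiator hits so any rise reflects channel-independent effects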
KCNQ1 sel pot: tests whether KCNQ2 potentiators also act on human KCNQ1. CHO KCNQ1 stable, FluxOR thallium flux fluorescence; beyond 3SD, as % of vehicle-control signal. activation over 3SD threshold, % at 10 µM. 1,200 compounds, 28% hits. shares compounds with KCNQ2 enhance;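 active = fluorescence ratio rise of at least 3 SD of vehicle wells above their mean, in both replicate wells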;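 note: 0% = vehicle mean plus 3 SD and 100% = vehicle minus unstimulated blank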
KCNQ2 pot conf: confirmation of rat KCNQ2 potassium channel potentiators. shares compounds with KCNQ2 enhance. CHO-KCNQ2 cells, FluxOR thallium flux fluorescence. potentiation, less the hit threshold, % at 10 µM. 1,200 compounds, 68% hits. AID 2287;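 active = fluorescence ratio rising 3 SD or more over the vehicle control mean in both replicates, plus primary screen hit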;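 note: peak minus minimum thallium fluorescence divided by baseline after K/Tl stimulus; 0% = vehicle mean plus 3 SD and 100% = vehicle minus unstimulated blank difference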
Kir2-1 sel: mouse Kir2.1 off-target activity of KCNQ2 potentiators; shares compounds with KCNQ2 enhance; HEK293 Kir2.1, FluxOR thallium flux fluorescence; activity over 3SD threshold, % at 10 µM; 1,200 compounds, 2% hits;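 active = fluorescence ratio rise of at least 3 SD above the vehicle-control mean, seen in both replicates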;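 note: 0% = vehicle mean plus 3 SD and 100% = vehicle minus no-stimulus blank window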
KCNQ2 W236L pot: potentiates the retigabine-insensitive rat KCNQ2 W236L mutant channel; shares compounds with KCNQ2 enhance; current increase over 3SD of negative controls (%), stronger effect = higher value, % at 25 µM; CHO KCNQ2-W236L, automated patch clamp current; 940 compounds, 10% hits; AID 2558;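 active = current increase at least 3 SD of the untreated controls above them in both duplicate recordings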
Numbers without * were called inactive; i = inactive; · = no result shown.

SMILES | KCNQ2 enhance | KCNQ2 block | Kir21 conf inh | HEK293 Tl flux | others
CCC(C(=O)NCCCN(CC)Cc1ccccc1)n1nc(C)c2sc3ccccc3c2c1=O (stereo not given) | · | i | 47.0%* | 64.5%*
Cc1nc(C)c(-c2ccc(SCc3ccc([N+](=O)[O-])cc3)nn2)s1 | 0.36 | i | · | ·
CCOC(=O)c1cc(C)sc1N1C(=O)C2C3C=CC(C3)C2C1=O (stereo not given) | 0.28 | i | · | ·
OC(COc1ccc2cc(Br)ccc2c1)CN1CCN(c2ccccn2)CC1 (stereo not given) | 7.38* | i | i | i | CHO-K1 Tl ctr=-7.4;KCNQ1 sel pot=13.9*;KCNQ2 pot conf=-11.3;Kir2-1 sel=-11.0
CN(C)CCCN1c2ccccc2CCc2ccc(Cl)cc21 | · | i | 41.0%* | i
O=[N+]([O-])c1c(Nc2ccccc2O)cc(Cl)c2nonc12 | -15.9 | -15.9* | 71.0%* | 46.0%*
C=CCn1c(SC/C=C/c2ccccc2)nnc1-c1sc(N)nc1C | · | i | 60.0%* | i
CN(C)C(=O)c1ccccc1Sc1cc(Cl)ccc1Cl | · | i | 47.0%* | i
CCOC(=O)Cc1csc(SCC(=O)NC2CCC(C)CC2)n1 (stereo not given) | 1.07 | i | · | ·
Cc1ccc(C(=O)Nc2ncccc2S(=O)(=O)c2ccccc2)cc1 | · | i | · | ·
Cc1cc(C)c2nc(C)cc(N/N=C/c3ccc(O)cc3)c2c1 | -8.07 | -8.07* | i | i
COc1ccc(C(=O)NC2CCCc3c2cnn3-c2cc(F)cc(F)c2)c(OC)c1OC (stereo not given) | · | i | · | ·
COc1ccccc1OCC(=O)Nc1cccc(N(C)S(C)(=O)=O)c1 | · | i | · | ·
Cc1cccc(C(=O)NC(C(=O)Nc2ccccc2N2CCOCC2)C(C)C)c1 (stereo not given) | · | i | · | ·
Cc1ccc(/C=C/C(=O)NC(C)c2ccccc2)cc1 (stereo not given) | 3.84 | i | · | ·
COc1ccc(OC)c(NC(=O)C(=O)NNC(=O)C23CC4CC(CC(C4)C2)C3)c1 | 8.67* | i | i | 272.0%* | CHO-K1 Tl ctr=-10.9;KCNQ1 sel pot=-16.9;KCNQ2 pot conf=7.5*;Kir2-1 sel=-24.1;KCNQ2 W236L pot=i
CC1CCN(S(=O)(=O)N2CCC(C(=O)NCc3ccc4c(c3)OCO4)CC2)CC1 | 0.08 | i | · | ·
Cc1cc(OC(=O)c2ccccc2C(F)(F)F)c([N+](=O)[O-])c(=O)[nH]1 | 0.16 | i | · | ·
Cc1cc(C(=O)NCc2ccc3c(c2)OCO3)ccc1[N+](=O)[O-] | 3.62 | i | · | ·
COc1cc(NC(=O)C(c2ccccc2)c2ccccc2)c(C(=O)O)cc1OC | 0.39 | i | · | ·
CCN(CC(=O)Nc1ccc(NC(C)=O)cc1)Cc1c(O)ccc2cc(Br)ccc12 | 0.39 | i | · | ·
Cn1nnc2c[n+](CC(=O)c3ccc4ccccc4c3)cc(Br)c21 | · | i | · | ·
CCn1nc(C)c(CNC(=O)CC2C(=O)NCCN2CC(C)C)c1C (stereo not given) | 0.92 | i | · | ·
O=C(N[C@@H](Cc1c[nH]c2ccccc12)C(=O)O)c1ccc(Cl)cc1 | 1 | i | · | ·
COc1ccc(CNC(=O)c2nc(S(=O)(=O)Cc3ccccc3)ncc2Cl)cc1 | · | i | · | ·
SMILES | KCNQ2 enhance | KCNQ2 block | Kir21 conf inh | HEK293 Tl flux | others
Cc1sc2ncnc(SCC(=O)N3CCN(C(=O)c4ccco4)CC3)c2c1C | 0.17 | i | · | ·
CN(Cc1ccccc1)C(=O)c1cc2ccccc2o1 | · | i | · | ·
CCCOc1cccc(-c2cc(C(=O)NN)c3ccccc3n2)c1 | 0.73 | i | · | ·
O=C(NCC(=O)N(c1cccnc1)C(C(=O)NC1CCCCC1)c1ccccc1F)c1ccco1 (stereo not given) | · | i | · | ·
O=C(CSc1nnc(-c2cccs2)n1Cc1ccccc1)NCc1ccc2c(c1)OCO2 | · | i | · | ·
COCCCNC(=O)c1ccc2c(c1)OCO2 | · | i | · | ·
O=C1NC(=Nc2ccccc2Cl)S/C1=C\c1ccc(C(=O)O)cc1 | · | i | · | ·
O=S(=O)(CCNCc1cccs1)c1ccc(Cl)cc1 | 0.45 | i | · | ·
CCc1cc2c(nc1CC)CCN(CC/C(C)=N/OC[C@H]1O[C@H](c3ccccc3)C=C[C@@H]1Oc1ccc(OC)cc1)C2 | · | i | · | ·
CCCc1nc(SCC(=O)c2ccccc2)c2c(=O)n(C)c(=O)n(C)c2n1 | 24.9* | i | i | i | CHO-K1 Tl ctr=67.0*;KCNQ1 sel pot=78.7*;KCNQ2 pot conf=56.2*;Kir2-1 sel=-26.2;KCNQ2 W236L pot=i
O=C(Cc1ccccc1)NCCSCc1ccc(Cl)cc1 | 1.39 | i | · | ·
COc1ccccc1Nc1nc(NCCO)c2ccccc2n1 | 0.03 | i | · | ·
CC[n+]1c(/C=C/c2ccc(N(C)C)cc2)ccc2ccccc21 | -9.31 | -9.31* | i | i
CCCCCn1c2c(c(=N)c3ccccc31)CCC2 | 0.75 | i | · | ·
CN1CCC(N(C)C(=O)c2cc(=O)c3ccccc3o2)CC1 | · | i | i | i
Cc1c(-c2ccccc2)sc2nc[nH]c(=S)c12 | 10.1* | i | i | i | CHO-K1 Tl ctr=-14.4;KCNQ1 sel pot=-10.0;KCNQ2 pot conf=6.5*;Kir2-1 sel=-41.2;KCNQ2 W236L pot=i
O=C(CCC1CCCCC1)Nc1ccccc1-c1ccccc1 | 11.6* | i | i | i | CHO-K1 Tl ctr=38.3*;KCNQ1 sel pot=-11.7;KCNQ2 pot conf=74.1*;Kir2-1 sel=-41.3;KCNQ2 W236L pot=i
CNCCCCOc1ccccc1Cc1ccccc1 | · | i | 28.5%* | i
CCOC(=O)C(NC(=O)c1ccccc1Cl)(Nc1ccc(C)c(C)c1)C(F)(F)F (stereo not given) | · | i | · | ·
COc1ccc([N+](=O)[O-])cc1NC(=O)CC1SC(=Nc2cccc(C)c2C)N(/N=C/c2cccc(OC)c2OC)C1=O (stereo not given) | · | i | · | ·
c1ccc(Cc2ccc(OCCCNC3CCCC3)cc2)cc1 | 0.67 | i | 44.5%* | i
CN1CCN(C2=C(Cl)C(=O)N(C3CCCCC3)C2=O)CC1 | · | i | · | ·
Cc1cc(C)cc(NC(=O)Nc2ccc3c(c2)N(C)C(=O)CS3)c1 | 1.4 | i | · | ·
CC(NCc1ccc(OCc2ccc(Cl)cc2)cc1)C(O)c1ccccc1 (stereo not given) | · | i | · | ·
Cc1nn2c(N3CCN(C)CC3)cc(C(C)(C)C)nc2c1-c1ccccc1 | · | i | · | ·
CN1CCN(c2ccc(Nc3ccnc4cc(Cl)ccc34)cc2)CC1 | · | i | 58.5%* | i
Cc1ccc(S(=O)(=O)c2c(C)nn(C(C)(C)C)c2OC(=O)C(C)C)cc1 | · | i | · | ·
Cc1c(C(=O)OCC(=O)N2CCC(C)CC2)oc2ccccc12 | 10.9* | i | i | i | CHO-K1 Tl ctr=14.4*;KCNQ1 sel pot=-4.9;KCNQ2 pot conf=17.2*;Kir2-1 sel=-32.3;KCNQ2 W236L pot=i
O=C(Cc1ccccc1)Nc1nccs1 | 0.41 | i | · | ·
